Test results as given in PubChem BioAssay AID602292 (National Center for Advancing Translational Sciences (NCATS), 2012).
The campaign covered roughly 1,300 compounds. About 380 (29%) were called active. Roughly 37% stayed inconclusive and do not appear here. The list shows a part of the results. Unmarked numbers belong to inactive results. Calls come from the whole dose curve; as a rule, active = well fitted inhibition curve with a large enough effect; inconclusive = small, poorly fitted or top-dose-only effect; inactive = flat fitted curve, though single readings scatter.

What follows are compounds tested against Thyrotropin receptor (Homo sapiens) (UniProt P16473) (assay: qHTS for antagonists of the Thyroid Stimulation Hormone Receptor: Hit Validation in Primary Screen). Conditions: TSHR-expressing cells, cAMP antagonist mode; series mostly up to 58 µM; activity change, negative = inhibition: at the top concentration.
Chain of Thyrotropin receptor (Homo sapiens) (P16473 whole entry, looked up): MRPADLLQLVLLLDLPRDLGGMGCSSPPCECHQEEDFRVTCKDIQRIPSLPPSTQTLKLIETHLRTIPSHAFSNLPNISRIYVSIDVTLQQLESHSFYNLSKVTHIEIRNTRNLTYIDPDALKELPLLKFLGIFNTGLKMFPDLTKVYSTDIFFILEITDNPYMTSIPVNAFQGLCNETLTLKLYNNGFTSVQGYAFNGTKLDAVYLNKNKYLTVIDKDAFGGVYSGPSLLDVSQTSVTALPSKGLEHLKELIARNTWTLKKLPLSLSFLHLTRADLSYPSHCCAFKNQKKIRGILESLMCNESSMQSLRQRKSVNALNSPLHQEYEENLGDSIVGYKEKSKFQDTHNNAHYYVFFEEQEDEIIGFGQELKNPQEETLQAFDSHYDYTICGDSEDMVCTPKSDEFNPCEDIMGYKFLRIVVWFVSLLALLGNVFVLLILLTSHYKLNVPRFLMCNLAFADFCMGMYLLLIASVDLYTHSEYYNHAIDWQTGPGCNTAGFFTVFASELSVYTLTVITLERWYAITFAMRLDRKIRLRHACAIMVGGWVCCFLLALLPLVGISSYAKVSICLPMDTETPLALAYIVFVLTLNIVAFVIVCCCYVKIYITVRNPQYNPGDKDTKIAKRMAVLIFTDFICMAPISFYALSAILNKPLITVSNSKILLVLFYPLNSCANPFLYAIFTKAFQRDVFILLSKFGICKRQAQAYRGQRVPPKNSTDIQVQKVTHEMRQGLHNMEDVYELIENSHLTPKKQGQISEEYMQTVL
In short: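 TSHR-expressing cells were pretreated with compound, then stimulated with TSH at EC80 (4nM final) for 2 hours at 37 deg C. Cellular cAMP measured by competitive HTRF (anti-cAMP cryptate, cAMP-d2) after 30 min at room temperature.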
% is set by controls: 0 for no effect and ±100 for the full control effect; potency is the fitted concentration of half-maximal effect.
Note: nearly all actives have a fitted effect of over 80% in size.
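Throughout, for activity change, negative = inhibition: cAMP by competitive HTRF where cellular cAMP lowers the 665 nm FRET signal.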

Question: How did the Potency turn out when Cc1sc2ncnc(N3CCN(CCOc4ccc(Cl)cc4)CC3)c2c1C was run?
Answer: 19 µM (active)

Question: How did the “activity change, negative = inhibition” value turn out when N#Cc1nc(-c2ccccc2)oc1N1CCN(C(=O)c2ccco2)CC1 was run?
Answer: -13.5%

Question: With CCN(c1ccccc1)S(=O)(=O)c1ccc(NC(=O)c2nc(S(C)(=O)=O)ncc2Cl)cc1 as the compound, how does the Potency read?
Answer: 26.9 µM (active)

Question: How did the Potency turn out when COc1ccc(-c2csc(/C(C#N)=C\c3ccc(O)c([N+](=O)[O-])c3)n2)cc1OC was run?
Answer: 1.9 µM (active)

Question: COC(=O)[C@H]1[C@H]2C[C@@H]3c4[nH]c5cc(OC)ccc5c4CCN3C[C@H]2C[C@@H](OC(=O)/C=C/c2cc(OC)c(OC)c(OC)c2)[C@@H]1OC was tested. Which “activity change, negative = inhibition” value did it give?
Answer: -11.4%

Question: With Cc1ccc(NC(=O)Nc2ccc3c(c2)N(C)C(=O)CS3)cc1C as the compound, how does the Potency read?
Answer: 30.1 µM (active)

Question: How did the “activity change, negative = inhibition” value turn out when CC(C)NC(=O)COc1coc(CN2CCN(c3ccccc3F)CC2)cc1=O was run?
Answer: -7.58%

Question: How did the Potency turn out when COc1ccc(-c2sc3ccc(N4CCOCC4)cc3c2C#CCO)cc1 was run?
Answer: 19 µM (active)

Question: CCOC(=O)C1=C(C)Nc2ccccc2N=C1NC(=O)c1cc(C)on1 was tested. Which “activity change, negative = inhibition” value did it give?
Answer: -4.52%

Question: COc1ccccc1N1CCN(c2nc(C)nc3c2oc2ccccc23)CC1 was tested. Which Potency did it give?
Answer: 26.9 µM (active)

Question: For Cc1cc(C(=O)NC2CCCc3c2cnn3-c2ccc(C(C)(C)C)cc2)nn1C (centres undefined), which Potency is on record?
Answer: 30.1 µM (active)

Question: Cc1ccc(CNC(=O)CCNC(=O)N2CCn3c2nc2ccccc23)cc1 was tested. Which “activity change, negative = inhibition” value did it give?
Answer: -3.49%

Question: For Clc1ccc(CSc2nnc(CNc3cccc(Cl)c3)o2)cc1, which Potency is on record?
Answer: 23.9 µM (active)

Question: Which “activity change, negative = inhibition” value does the source give for O=c1nc(/C=C/c2ccccc2C(F)(F)F)cc(C(F)(F)F)[nH]1 here?
Answer: -8.07%

Question: With CCN(C(=O)c1cc2c(=O)n3ccccc3nc2n1C)C1CCCCC1 as the compound, how does the “activity change, negative = inhibition” value read?
Answer: -7.38%

Question: For COC(=O)c1sc(-c2ccc(C(C)(C)C)cc2)cc1NC(=O)/C=C/C(=O)O, which Potency is on record?
Answer: 26.9 µM (active)

Question: Which “activity change, negative = inhibition” value does the source give for Cc1ccc(S(=O)(=O)N2CCN(C(=O)CCn3cncn3)CC2)cc1 here?
Answer: -0.576%

Question: With C=CCN1C(=O)/C(=C/c2ccc(OC(C)=O)c(OCC)c2[N+](=O)[O-])SC1=S as the compound, how does the Potency read?
Answer: 7.57 µM (active)

Question: How did the Potency turn out when O=C1NC(=S)S/C1=C\c1ccc(SCc2ccccc2)o1 was run?
Answer: 6.01 µM (active)

Question: With CS(=O)(=O)N1CCc2cc(C(=O)Nc3ccc(COCC(F)(F)F)cc3)ccc21 as the compound, how does the “activity change, negative = inhibition” value read?
Answer: -11.9%

Question: Which “activity change, negative = inhibition” value does the source give for O=C(N[C@H]1C/C=C\C(c2ccc(F)cc2)N(Cc2ccccc2)C(=O)C1)OCC1c2ccccc2-c2ccccc21 (some centres undefined) here?
Answer: -7.35%

Question: Which “activity change, negative = inhibition” value does the source give for O=C(NCc1ccc(F)cc1)c1ccncc1 here?
Answer: -3.08%

Question: How did the “activity change, negative = inhibition” value turn out when Fc1cccc(Cl)c1CNCc1cccnc1 was run?
Answer: -6.25%

Question: Which “activity change, negative = inhibition” value does the source give for COc1ccc(Nc2ccc([N+](=O)[O-])c3nonc23)c(OC)c1 here?
Answer: -3.05%

Question: With COc1ccc(NC(=O)CSc2nc3[nH]c(=O)[nH]c(=O)c3s2)cc1OC as the compound, how does the “activity change, negative = inhibition” value read?
Answer: 2.97%

Question: With CC(=O)Nc1nc(C)c(Oc2ccc(C)cc2)c(=O)[nH]1 as the compound, how does the “activity change, negative = inhibition” value read?
Answer: -4.18%

Question: How did the Potency turn out when N#Cc1ccc(Nc2nc(-c3ccc(O)cc3O)cs2)cc1C(F)(F)F was run?
Answer: 23.9 µM (active)

Question: With CCc1nn(CC(=O)N2CCCCCC2)c(=O)c2cc3ccccc3n12 as the compound, how does the “activity change, negative = inhibition” value read?
Answer: -6.57%

Question: How did the “activity change, negative = inhibition” value turn out when COc1ccc(Cl)cc1NC(=O)C1CCN(C(=O)C2CC(=O)N(c3ccc(C)cc3)C2)CC1 (centres undefined) was run?
Answer: -4.9%

Question: With O=c1[nH]c(=S)[nH]c2c1CN(Cc1ccc(F)cc1)CC2 as the compound, how does the “activity change, negative = inhibition” value read?
Answer: -8.38%

Question: Which Potency does the source give for Cc1noc(C)c1COc1ccccc1C(=O)N(C)Cc1ccc(C(C)(C)C)cc1 here?
Answer: 30.1 µM (active)

Question: For O=C(Nc1ccccc1Cl)/C(Cl)=C(\Cl)S(=O)c1ccccc1 (centres undefined), which Potency is on record?
Answer: 26.9 µM (active)

Question: How did the Potency turn out when Cc1cc(C(=O)CSc2nc3ccccc3[nH]2)c(C)n1CC1CCCO1 (centres undefined) was run?
Answer: 21.3 µM (active)

Question: How did the Potency turn out when CC[n+]1c(/C=C/c2ccc(N(C)C)cc2)ccc2ccccc21 was run?
Answer: 26.9 µM (active)

Question: With O=C(Nc1cc(Sc2nc3ccccc3s2)cc([N+](=O)[O-])c1)c1ccccc1F as the compound, how does the “activity change, negative = inhibition” value read?
Answer: -6.57%

Question: Which “activity change, negative = inhibition” value does the source give for COc1cc(C(C(=O)NCc2ccccc2)N(C(=O)c2snc(C(N)=O)c2N)C2CCCC2)cc(OC)c1OC (centres undefined) here?
Answer: -6.63%

Question: How did the “activity change, negative = inhibition” value turn out when Cc1cccc(C)c1NC(=O)N1CCC(C(=O)c2ccc(F)cc2)CC1 was run?
Answer: -1.04%

Question: How did the Potency turn out when COc1cccc(CN(C)C(=O)c2ccc(OCC(=O)Nc3cccc(C(F)(F)F)c3)c(OC)c2)c1 was run?
Answer: 23.9 µM (active)

Question: For CCCCn1c(-c2csc3c2CCCC3)n[nH]c1=S, which Potency is on record?
Answer: 30.1 µM (active)
